DT40 TDP1 no CPT: qHTS for Inhibitors of human tyrosyl-DNA phosphodiesterase 1 (TDP1): qHTS in cells in absence of CPT; AID 686978, 2013; Potency, µM (highest dose often 46.2 µM), usual class: inhibitors; actives 15% (n = 420,000); DT40 Tdp1-/- hTDP1 cells, no CPT, ATP luminescence, 48 h; also: nearly all actives have a fitted effect of over 55% in size
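Camptothecin absent (DMSO only). Human TDP1-complemented DT40 knockout cells, 400 cells/well, 37 °C for minimum 48 hr; ATP measured via CellTiter-Glo, 30 min dark incubation, luminescence.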
HT1080-NT tox: qHTS for induction of synthetic lethality in tumor cells producing 2HG: qHTS for the HT-1080-NT fibrosarcoma cell line | Potency, µM (series often up to 46.1 µM), actives largely listed as cytotoxic | HT-1080-NT fibrosarcoma viability, CellTiter-Glo ATP luminescence, 48 h | actives 1.6% (n = 360,000);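 also: NT is the 2HG producing partner of a matched IDH1 knockdown line; nearly all actives have a fitted effect of over 55% in size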
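Compounds were tested in concentration-response format on HT-1080-NT cells for 48 hours at 37 degrees C. Cell viability came from CellTiter-Glo luminescence; curves were classified by r2, response magnitude and activity.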
IL1B secr inh: qHTS for Inhibitors of Inflammasome Signaling: IL-1-beta AlphaLISA Primary Screen; THP-1 LPS/ATP IL-1B secretion, AlphaLISA, 16 h; hits give low values; activity change, % at 57.5 µM; actives 4.7% (n = 360,000); in the data active = activity change below about -50%; inconclusive = mostly about -30% to -49%
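THP-1 cells pretreated 1 hr with compounds (up to 57.5 uM final), then stimulated with LPS (250 ng/mL final) plus ATP (1.25 mM final); secreted IL-1B measured by AlphaLISA after 16 hr, decreased signal indicating inhibition.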
HT1080 IDH1KD tx: qHTS for induction of synthetic lethality in tumor cells producing 2HG: qHTS for the HT-1080-IDH1KD cell line. HT-1080 IDH1 knockdown viability, ATP luminescence, 48 h. Potency, µM (titrated, usually from 46.1 µM), usual class: cytotoxic. actives 2% (n = 360,000)
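Luminescent ATP read-out (CellTiter-Glo, 10 min at room temperature) after 48 h compound exposure at 37 °C gave viability of IDH1-knockdown HT-1080 cells. Activity was normalised to DMSO and cell-free wells, then fitted as concentration-response curves.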
DT40 TDP1 CPT: qHTS for Inhibitors of human tyrosyl-DNA phosphodiesterase 1 (TDP1): qHTS in cells in presence of CPT | chicken DT40 Tdp1-/-;hTDP1 cells + 20 nM CPT, ATP luminescence, 48 h | Potency, µM (doses to about 46.2 µM), most hits filed as inhibitors | actives 12% (n = 420,000) | AID 686979, 2013; also: nearly all actives have a fitted effect of over 55% in size
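Chicken DT40 Tdp1-/- cells stably complemented with human TDP1 were seeded at 400 cells/well in medium containing 20 nM camptothecin, exposed to pin-transferred compounds, and grown at 37 °C for at least 48 hr. Viability was read as ATP luminescence.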
Large screens that a line does not name were inactive. Compounds with a hit are over-represented: about 19% of the library has one in this group of screens. Unless noted, calls follow the shape of the dose curve; as a rule, active = well fitted curve in the direction sought with a large enough effect; inconclusive = small, poorly fitted or top-dose-only effect, or another doubt; inactive = no such curve, though single readings can be large; an effect the other way counts as inactive or inconclusive.

CC1=C(C(=O)N2CCCC(N3CCN(c4cccc(C(F)(F)F)c4)CC3)C2)OCCO1 (stereo unspecified)	DT40 TDP1 no CPT inconclusive, DT40 TDP1 CPT inconclusive
COCC1CCN(C(=O)c2cc(COc3cccc4cnccc34)on2)CC1	DT40 TDP1 no CPT 4.11µM, IL1B secr inh -53.3, DT40 TDP1 CPT 9.2µM
O=C1C(=C2CCCCC2)SC(=S)N1Cc1ccco1	DT40 TDP1 no CPT 16µM, HT1080 IDH1KD tx inconclusive, DT40 TDP1 CPT inconclusive
Clc1ccc(C(c2cccs2)N2CCNCC2)cc1 (stereo unspecified)	DT40 TDP1 no CPT 18µM, IL1B secr inh -50, HT1080 IDH1KD tx inconclusive, DT40 TDP1 CPT 13µM
CCOc1ccc(Cl)cc1C1CC(=O)Nc2cc(OC)c(OC)c(OC)c21 (stereo unspecified)	none (no result: HT1080-NT tox, IL1B secr inh, HT1080 IDH1KD tx)
CC(C)CCN(C(=O)c1csnn1)C(C(=O)NC1CCCC1)c1ccc(F)cc1 (stereo unspecified)	IL1B secr inh -63
COc1ccc(CN2CCCC(C(=O)c3ccc(SC)cc3)C2)cc1Cn1cccn1 (stereo unspecified)	DT40 TDP1 no CPT inconclusive, HT1080-NT tox inconclusive, IL1B secr inh -96, HT1080 IDH1KD tx inconclusive, DT40 TDP1 CPT inconclusive
Cc1ccc(-c2nnn(CC(=O)N(Cc3ccco3)C(C(=O)NC(C)(C)C)c3ccc(C)o3)n2)o1 (stereo unspecified)	DT40 TDP1 no CPT 21µM, DT40 TDP1 CPT 16µM
O=[N+]([O-])c1ccc(NCCCN2CCOCC2)c([N+](=O)[O-])c1	none
CCn1ncc(Br)c1C(=O)Nc1ccc(F)c([N+](=O)[O-])c1	DT40 TDP1 no CPT inconclusive, IL1B secr inh -97
CCN(CC)c1ccc(/C=C(\C#N)C(=O)NCc2ccccc2)cc1	DT40 TDP1 no CPT inconclusive, IL1B secr inh inconclusive
Cc1nc2[nH]c(=O)n(O)c(=O)c2s1	DT40 TDP1 no CPT 26µM, DT40 TDP1 CPT inconclusive
O=C(O)C1CCCN1c1ncnc2ccccc12 (stereo unspecified)	none
CN(Cc1ccccc1)C(=O)c1ncn(C)c1C(=O)N(C)Cc1ccccc1	none
CC(C)(O)[C@H]1Cc2cc3ccc(=O)oc3cc2O1	none
C=CC[n+]1c(-c2ccc(Cl)cc2Cl)csc1Nc1c(C)n(C)n(-c2ccccc2)c1=O	DT40 TDP1 no CPT 3.7µM, HT1080-NT tox 21µM, IL1B secr inh -80, HT1080 IDH1KD tx 15µM, DT40 TDP1 CPT 5.2µM
Cn1c(=O)c2cc(NC(=O)NCCc3ccccc3)ccc2n1Cc1ccccc1	DT40 TDP1 no CPT inconclusive
CC(Oc1ccc(Cl)cc1Cl)C(=O)Nc1ccc(O)cc1 (stereo unspecified)	DT40 TDP1 no CPT inconclusive, IL1B secr inh -66.5
O=[N+]([O-])c1ccc(CSC2=NCCN2)cc1	DT40 TDP1 no CPT 21µM, IL1B secr inh inconclusive, DT40 TDP1 CPT 21µM
CCn1c(=O)c2sccc2n(Cc2ccccc2)c1=O	none
O=C(NNc1nc(-c2ccccc2)cs1)c1cccs1	DT40 TDP1 no CPT 23µM, HT1080-NT tox inconclusive, HT1080 IDH1KD tx inconclusive, DT40 TDP1 CPT inconclusive
CC1(C)CC(=O)C(C=NCC2CCN(C(=S)Nc3cccc(Cl)c3)CC2)=C(O)C1	DT40 TDP1 no CPT inconclusive
C/C(=N\NC(=S)NC1CCCCC1)c1ccc(OC(F)F)cc1OC(F)F	DT40 TDP1 no CPT 26µM, HT1080-NT tox inconclusive, IL1B secr inh inconclusive, HT1080 IDH1KD tx inconclusive, DT40 TDP1 CPT 26µM
CC(=O)N1CCN(Cc2nc(-c3cccc(Cl)c3)no2)CC1	DT40 TDP1 no CPT inconclusive, DT40 TDP1 CPT inconclusive
CC(C)(C)c1ccc(-c2n[nH]c(=S)n2C2CCCC2)cc1	DT40 TDP1 no CPT 16µM, HT1080-NT tox inconclusive, HT1080 IDH1KD tx inconclusive, DT40 TDP1 CPT inconclusive
Cc1ccc(N(C(=O)Cn2nnc(-c3ccc(C)o3)n2)C(C(=O)NC2CCCC2)c2ccco2)cc1 (stereo unspecified)	DT40 TDP1 no CPT 13µM, HT1080-NT tox inconclusive, HT1080 IDH1KD tx inconclusive, DT40 TDP1 CPT inconclusive
COc1ccc(NC(=O)Nc2ccon2)cc1OC	none
CC(=O)c1ccc(C(=O)NCc2nc(-c3ccccc3NC(=O)c3cc(C)oc3C)oc2C)cc1	none (no result: HT1080-NT tox, IL1B secr inh, HT1080 IDH1KD tx)
Cn1c(=NC(=O)COc2ccccc2)sc2ccccc21	none
O=C(OCc1ccc(C(=O)c2ccccc2)cc1)c1cccc(-c2nnc(-c3ccccc3)o2)c1	DT40 TDP1 no CPT inconclusive, DT40 TDP1 CPT 16µM
C=CCNC(=S)N1CCC2CC1c1c(Cl)cccc12 (stereo unspecified)	DT40 TDP1 no CPT 26µM, DT40 TDP1 CPT inconclusive
OC(CNCC1(N2CCCCC2)CCCCC1)COc1ccc(Cl)cc1Cl (stereo unspecified)	DT40 TDP1 no CPT 15µM, HT1080-NT tox inconclusive, IL1B secr inh -91, HT1080 IDH1KD tx 18µM, DT40 TDP1 CPT inconclusive
CN1CCN(C(=S)c2ccc(OCC(=O)Nc3cccc(C(F)(F)F)c3)cc2)CC1	DT40 TDP1 no CPT 9.2µM, IL1B secr inh inconclusive, DT40 TDP1 CPT 21µM
O=C(COc1ccccc1C(=O)NCC1CCCO1)Nc1ccc(Br)cc1 (stereo unspecified)	DT40 TDP1 CPT inconclusive
COc1cc(Cl)ccc1OCc1cc(C(=O)N[C@H]2CCCCNC2=O)no1	none
COc1ccc(CCNc2c(N)n(Cc3ccccc3)c(=O)[nH]c2=O)cc1OC	DT40 TDP1 no CPT inconclusive, IL1B secr inh -55.4
CCCNC(=O)Nc1ccc2c(c1)OC[C@H](C)N(C(=O)C1CCCCC1)C[C@@H](C)[C@H](OC)CN(C)C2=O	none
CCOC(=O)c1c(C)[nH]c(C(=O)N/N=C/c2cccc(OC)c2)c1C	DT40 TDP1 no CPT 15µM, HT1080-NT tox inconclusive, HT1080 IDH1KD tx inconclusive, DT40 TDP1 CPT inconclusive
CC(Oc1ccc(Cl)cc1Cl)C(=O)Nc1ccc(N2CCN(C)CC2)cc1 (stereo unspecified)	DT40 TDP1 no CPT 18.4µM, HT1080-NT tox inconclusive, HT1080 IDH1KD tx inconclusive, DT40 TDP1 CPT inconclusive
COc1ccc(-c2nc(N3CCN(C)CC3)sc2-c2ccc(OC)cc2)cc1	DT40 TDP1 no CPT 29.1µM, HT1080 IDH1KD tx inconclusive, DT40 TDP1 CPT inconclusive
COc1ccc(C(=O)Nc2ccc(NS(=O)(=O)c3ccccc3)cc2)cc1OC	DT40 TDP1 no CPT inconclusive, IL1B secr inh inconclusive, DT40 TDP1 CPT inconclusive
COc1ccc(C(=O)CSc2nnc(CNC(=O)c3ccccc3)o2)cc1	DT40 TDP1 CPT inconclusive
O=c1[nH]c(SCc2nc3ccccc3c(=O)n2-c2ccccc2C(F)(F)F)nc2ccccc12	DT40 TDP1 no CPT inconclusive, IL1B secr inh -81.3, DT40 TDP1 CPT 16.4µM
COc1cc(C(=O)c2cc3c(cc2C)OCO3)cc(OC)c1OC	DT40 TDP1 no CPT 0.0231µM, HT1080-NT tox inconclusive, HT1080 IDH1KD tx inconclusive, DT40 TDP1 CPT 0.0231µM

Screens: PubChem, National Center for Advancing Translational Sciences (NCATS)
